The text below walks through data of PubChem BioAssay (NCI).

A short description of experiment [1]: NCI Yeast Anticancer Drug Screen. Data for the rad50 strain (AID 155).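 Also: 0% = growth of vehicle-only cultures of the same strain.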 The conditions noted are these: S. cerevisiae rad50 strain growth inhibition; at 50.0 µM; hits give high values. In outline: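 Inhibition values express reduced yeast growth in compound-treated cultures relative to vehicle-treated controls.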
A short description of experiment [2]: NCI Yeast Anticancer Drug Screen. Data for the mec2-1 strain (AID 157). The conditions noted are these: S. cerevisiae mec2-1 strain, at 50.0 µM, hits give high values. The gist of the method:
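Using mec2-1 yeast: add compound, measure growth, express inhibition versus vehicle-treated cultures.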

Experiment [3] is described as follows: NCI Yeast Anticancer Drug Screen. Data for the sgs1 mgt1 strain (AID 161).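 Also: 0% = growth of cultures given vehicle only.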 The conditions noted are these: S. cerevisiae sgs1 mgt1 strain, at 50.0 µM, hits give high values. The gist of the method: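 Percent growth inhibition was derived by comparing compound-exposed mutant yeast with vehicle-exposed cultures. The strain carries alterations in DNA damage repair.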

Experiment [4] is described as follows: NCI Yeast Anticancer Drug Screen. Data for the cln2 rad14 strain (AID 165).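 Also: 0% = growth equal to vehicle treated cultures.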 To be noted: S. cerevisiae cln2 rad14 strain, at 50.0 µM, hits give high values. The gist of the method: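 Yeast strain cln2 rad14, bearing defects in cell cycle control and DNA repair, serves as the test system; values reflect growth inhibition compared with vehicle.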
Experiment [5] is described as follows: NCI Yeast Anticancer Drug Screen. Data for the bub3 strain (AID 167). To be noted: S. cerevisiae bub3 mutant strain, at 50.0 µM, hits give high values. In outline: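 Steps: expose the mutant yeast strain to compound; grow alongside vehicle-treated cultures; measure growth; express inhibition against the vehicle cultures.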
Experiment [6] can be described thus: NCI Yeast Anticancer Drug Screen. Data for the mlh1 rad18 strain (AID 175). The conditions noted are these: S. cerevisiae mlh1 rad18 strain growth inhibition; at 50.0 µM; hits give high values. The gist of the method:
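Steps: expose repair-defective yeast to compound; measure growth; express inhibition against vehicle-treated controls.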

This is part of a sample that, as a whole, favours compounds with a hit. Of some 79,000 tested, about 15% had one in any assay. Values without a mark were called inactive. Activity calls are given as the source filed them. Rule as the data show it: active = growth inhibition above about 70%; inactive = the rest.

On to `O=[N+]([O-])c1ccccc1C=Nc1ccc2nc(SCc3ccccc3)sc2c1`, for which the growth inhibition is 8.15% in experiment [1]; 3.65% in experiment [2]; 3.95% in experiment [3]; 0.7% in experiment [4]; -4% in experiment [5]; -16.8% in experiment [6].
Consider `COc1ccc(CC(=O)OCC2CCCO2)cc1OC` (centres undefined), for which the growth inhibition was -8.5% in experiment [1]; -1.25% in experiment [2]; 9.9% in experiment [3]; -20.6% in experiment [4]; 5.6% in experiment [5]; 4% in experiment [6].
With `COC(=O)N1C(C#N)=CCc2ccccc21`, the growth inhibition was 26.4% in experiment [1]; 31.2% in experiment [2]; 16.9% in experiment [3]; -6.25% in experiment [4]; 3.8% in experiment [5]; 5.65% in experiment [6].
Regarding `CC1=C(O)CC(=O)C1`, the growth inhibition in experiment [1] was -14%; in experiment [2] it was -8.8%; in experiment [3], -6.9%; in experiment [4], 0.2%; in experiment [5] it was 6.4%; in experiment [6] it was -9.45%.
For the compound `Cc1ccccc1-c1nc2c([nH]1)c(=O)n(C)c(=O)n2C`, the growth inhibition is 32.8% in experiment [1]; -2.2% in experiment [2]; -10.2% in experiment [3]; -32.3% in experiment [4]; 0.25% in experiment [5]; 2.75% in experiment [6].
As to `Nc1cc(Cl)c(F)cc1Cl`, the growth inhibition in experiment [1] is -13.3%; in experiment [2] it was 0.25%; in experiment [3], -3.6%; in experiment [4], -28.8%; in experiment [5], 1.15%; in experiment [6], -14.2%.
Turning to `CN(C)S(=O)(=O)N1CCCc2ccccc21`, the growth inhibition is 3.4% in experiment [1]; 8.8% in experiment [2]; 3.55% in experiment [3]; 7.1% in experiment [4]; 31.1% in experiment [5]; 11% in experiment [6].
In the case of `COc1ccc(N=Cc2ccc(N(CCC#N)S(=O)(=O)c3ccccc3)cc2)cc1`, the growth inhibition in experiment [1] was 0.2%; in experiment [2], -13.3%; in experiment [3], 2.05%; in experiment [4], 11.2%; in experiment [5] it was 9.25%; in experiment [6], -3.15%.
For `Cc1cccc(/C=N/NC(=S)NCCc2ccccn2)n1`, the growth inhibition is -17.4% in experiment [1]; -33.8% in experiment [2]; 14.2% in experiment [3]; 0.8% in experiment [4]; 9.55% in experiment [5]; -2.85% in experiment [6].
Regarding `O=C1CC(C(=O)O)Cc2c(Br)ccc(O)c21` (centres undefined), the growth inhibition was 20.8% in experiment [1]; 13.8% in experiment [2]; -22.5% in experiment [3]; -3.6% in experiment [4]; -34% in experiment [5]; -44.4% in experiment [6].
In the case of `CC1COC(C(C)C)(C(C)C)O1` (centres undefined), the growth inhibition in experiment [1] was -8.6%; in experiment [2], -30.1%; in experiment [3], -4.2%; in experiment [4], -10%; in experiment [5], -2.7%; in experiment [6], 22.4%.
As to `CC(C)(Oc1ccc(/C=C/C(=O)c2ccc(Cl)cc2)cc1)C(=O)Nc1c(Cl)cccc1Cl`, the growth inhibition in experiment [1] is 0.85%; in experiment [2], -2.05%; in experiment [3], 2.6%; in experiment [4] it was 12.1%; in experiment [5], 12.8%; in experiment [6], 19%.
In the case of `O=C1CC[C@@H](S(=O)(=O)c2ccccc2)[C@@H](/C=C/c2ccccc2)O1`, the growth inhibition in experiment [1] was -26.8%; in experiment [2], -1.75%; in experiment [3] it was 7.15%; in experiment [4] it was -12.8%; in experiment [5], -10.7%; in experiment [6] it was -6.7%.
In the case of `NC(=O)C(Cc1ccccc1Cl)c1ccccc1` (centres undefined), the growth inhibition was -7.6% in experiment [1]; -2.9% in experiment [2]; -2.75% in experiment [3]; -43% in experiment [4]; -8.35% in experiment [5]; 12.7% in experiment [6].
`CCNc1nc(Cl)nc(C(Cl)(Cl)Cl)c1Cl` (tested in a mixture with another compound): the growth inhibition in experiment [1] was 96.6% (active); in experiment [2], 95.1% (active); in experiment [3] it was 97.8% (active); in experiment [4], 74.6% (active); in experiment [5], 71% (active); in experiment [6], 95.5% (active).
Consider `CC(C)CCC[C@@H](C)[C@H]1CC[C@@]2(C)C3=C(C(=O)C[C@]12C)[C@@]1(C)CC[C@H](O)C(C)(C)[C@@H]1CC3=O`, for which the growth inhibition is 8.5% in experiment [1]; -16.7% in experiment [2]; 17.1% in experiment [3]; -40.6% in experiment [4]; 6.1% in experiment [5]; 10.3% in experiment [6].
As to `COc1ccccc1NCC(=O)Nn1c(C)nc2ccc(S(=O)(=O)Nc3ccccc3OC)cc2c1=O`, the growth inhibition is 2.85% in experiment [1]; -18.9% in experiment [2]; 20.9% in experiment [3]; 16.2% in experiment [4]; 1.55% in experiment [5]; 0.1% in experiment [6].
For the compound `CC1(C)OC(CP(=O)(c2ccccc2)c2ccccc2)C(CP(=O)(c2ccccc2)c2ccccc2)O1` (centres undefined), the growth inhibition was 23.1% in experiment [1]; 13.1% in experiment [2]; 15.4% in experiment [3]; 18.2% in experiment [4]; -2.2% in experiment [5]; 13.2% in experiment [6].
Consider `CCCc1ccc(OCC(=O)O)c(OC)c1`, for which the growth inhibition in experiment [1] was -2.45%; in experiment [2] it was -1.25%; in experiment [3], 0.95%; in experiment [4], 4.4%; in experiment [5], -22.5%; in experiment [6], -7.45%.
For the compound `COc1ccccc1NC(=S)NCCO`, the growth inhibition in experiment [1] was 7.25%; in experiment [2], 8.7%; in experiment [3], 17.6%; in experiment [4], 0.8%; in experiment [5], 21.1%; in experiment [6], 13.6%.
Regarding `N#CC(OC(=O)c1cccc(C(=O)OC(C#N)(C(F)(F)F)C(F)(F)F)c1Sc1ccccc1)(C(F)(F)F)C(F)(F)F`, the growth inhibition is 27% in experiment [1]; 13.8% in experiment [2]; -10.1% in experiment [3]; -7.8% in experiment [4]; 7.55% in experiment [5]; -1.3% in experiment [6].
As for `CC1CCCC(CCO)CC1` (centres undefined), the growth inhibition in experiment [1] is 11.6%; in experiment [2], 5.8%; in experiment [3] it was 6.4%; in experiment [4] it was 0.1%; in experiment [5], 15.7%; in experiment [6] it was 6.3%.
Consider `OC1CC/C=C\CC/C=C/CCC1O` (centres undefined), for which the growth inhibition in experiment [1] was -5.75%; in experiment [2], 6.45%; in experiment [3] it was 0.5%; in experiment [4] it was 24.1%; in experiment [5], 3.8%; in experiment [6] it was 0.55%.
Turning to `CCOC(=O)C(C(C)=O)C(c1ccc(N(C)C)cc1)C(C(C)=O)C(=O)OCC` (centres undefined), the growth inhibition in experiment [1] was 8.75%; in experiment [2], -7%; in experiment [3], 7.75%; in experiment [4], -6.2%; in experiment [5] it was -4%; in experiment [6], 9.45%.
For the compound `CCN(CC)CC(O)CO` (centres undefined), the growth inhibition was -4.55% in experiment [1]; -16.6% in experiment [2]; -17.1% in experiment [3]; 5.9% in experiment [4]; 2% in experiment [5]; 1.35% in experiment [6].
On to `O=c1c2c(sc3ccccc13)NCN(CCc1ccccc1)C2`, for which the growth inhibition in experiment [1] is -10.7%; in experiment [2], -4.15%; in experiment [3], 20.9%; in experiment [4], 3.2%; in experiment [5], 19.1%; in experiment [6], 12.2%.
As to `COc1ccc(C(=O)O)c2c(=O)c3ccccc3[nH]c12`, the growth inhibition was -28.8% in experiment [1]; -3.2% in experiment [2]; -8.55% in experiment [3]; 17.2% in experiment [4]; 3.2% in experiment [5]; 26.8% in experiment [6].
Regarding `CC(C)(C)OC(=O)NO`, the growth inhibition is -0.6% in experiment [1]; 2.9% in experiment [2]; 0% in experiment [3]; 1.75% in experiment [4]; 5.05% in experiment [5]; 4.7% in experiment [6].
As to `CC1(C)C(=NN=C(N)N)C(C)(C)C1=NN=C(N)N`, the growth inhibition was -3.35% in experiment [1]; -6.95% in experiment [2]; -15.8% in experiment [3]; 29.3% in experiment [4]; -18.5% in experiment [5]; 14.7% in experiment [6].
In the case of `COc1cc(NCCNCC(C)(C)C)c2ncccc2c1`, the growth inhibition was 11.7% in experiment [1]; 18.7% in experiment [2]; 22.1% in experiment [3]; 11.8% in experiment [4]; 33.5% in experiment [5]; 0.5% in experiment [6].
Turning to `CCCCN=C(NC#N)NCCCC`, the growth inhibition was -27.6% in experiment [1]; 7.9% in experiment [2]; -31.2% in experiment [3]; -0.1% in experiment [4]; -25.4% in experiment [5]; -13.8% in experiment [6].
Consider `c1ccc(-c2nc3ccccc3nc2-c2ccc(-c3nc4ccccc4nc3-c3ccccc3)cc2)cc1`, for which the growth inhibition in experiment [1] is 8.2%; in experiment [2] it was -0.6%; in experiment [3], -9%; in experiment [4], 4.6%; in experiment [5], 1.85%; in experiment [6], -18.8%.
Consider `CCOc1c(N=Nc2ccccc2[N+](=O)[O-])c(C)nn1C(N)=S`, for which the growth inhibition was -6.5% in experiment [1]; -5.95% in experiment [2]; 24.5% in experiment [3]; -26.8% in experiment [4]; -20.9% in experiment [5]; 17.4% in experiment [6].
In the case of `CC(NC(=O)c1ccc(C(C[N+](=O)[O-])SCCC(=O)O)cc1)C(=O)O` (centres undefined), the growth inhibition in experiment [1] was 18.9%; in experiment [2], 7.2%; in experiment [3] it was 26.2%; in experiment [4], 5.55%; in experiment [5] it was -15.9%; in experiment [6], 1.2%.
